Records with an inconclusive call do not appear. Active and inactive are the calls of the source. Calls come from the whole dose curve; as a rule, active = well fitted cell-killing curve with a large enough effect; inconclusive = small, poorly fitted or top-dose-only effect, or effect the other way; inactive = flat fitted curve, though single readings scatter.
Legend:
Experiment in all cases: Primary qHTS to identify gynecologic anti-cancer compounds using libraries of approved drugs and bioactive compounds (AID 1345084); note: nearly all actives have a fitted effect of over 55% in size
[1] = test system: C33A; details: Gynecologic cancer cell panel viability, ATPlite luminescence, 48 h; series mostly up to 57.5 µM
Summary of the method: (§1)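 Cell viability after 48 h drug treatment, ATPlite luminescence readout; five doses.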

[2] = test system: CAOV3; details: Gynecologic cancer cell panel viability, ATPlite luminescence, 48 h; series mostly up to 57.5 µM
Summary of the method: as §1

[3] = test system: CASKI; details: Gynecologic cancer cell panel viability, ATPlite luminescence, 48 h; series mostly up to 57.5 µM
Summary of the method: as §1

[4] = test system: Es-2; details: Gynecologic cancer cell panel viability, ATPlite luminescence, 48 h; series mostly up to 57.5 µM
Summary of the method: as §1

[5] = test system: HeLa; details: Gynecologic cancer cell panel viability, ATPlite luminescence, 48 h; series mostly up to 57.5 µM
Summary of the method: as §1

[6] = test system: Hek293T; details: Gynecologic cancer cell panel viability, ATPlite luminescence, 48 h, control line for the selectivity index; series mostly up to 57.5 µM
Summary of the method: as §1
% is set by controls: 0 for no effect and ±100 for the full control effect.

CC1(C)CC[C@]2(C(=O)O[C@@H]3O[C@H](CO)[C@@H](O)[C@H](O)[C@H]3O)CC[C@]3(C)C(=CCC4[C@@]5(C)C[C@@H](O)[C@H](O)C(C)(C)C5[C@H](O)C[C@]43C)[C@@H]2[C@@H]1O (stereo not given in full)
inactive: Potency [1] | Potency [2] | Potency [3] | Potency [4] | Potency [5] | Potency [6]

COc1ccccc1NC(=O)OCC1CCN(C(=O)OC(C)(C)C)CC1
inactive: Potency [1] | Potency [2] | Potency [3] | Potency [4] | Potency [5] | Potency [6]

CC(=O)O[C@@H]1[C@@H](OC(=O)/C=C/c2ccccc2)[C@@H](OC(C)=O)[C@H](O[C@H]2[C@@H]3C=CO[C@@H](O[C@@H]4O[C@H](CO)[C@@H](O)[C@H](O)[C@H]4O)[C@@H]3[C@@]3(CO)O[C@@H]23)O[C@H]1C
inactive: Potency [1] | Potency [2] | Potency [3] | Potency [4] | Potency [5] | Potency [6]

C[C@@H]1O[C@@H](O[C@H]2[C@H](O)[C@@H](O)[C@H](O[C@H]3[C@H](O[C@H]4CC[C@@]5(C)C(=CC[C@@H]6C5CC[C@]5(C)[C@@H]7[C@H](C[C@@H]65)O[C@]5(CC[C@@](C)(CO[C@@H]6O[C@H](CO)[C@@H](O)[C@H](O)[C@H]6O)O5)[C@H]7C)C4)O[C@H](CO)[C@@H](O)[C@@H]3O)O[C@@H]2CO)[C@H](O)[C@H](O)[C@H]1O (stereo not given in full)
inactive: activity change, negative = cytotoxicity [1] 1.06% [at 11.6 µM] | activity change, negative = cytotoxicity [2] -9.22% [at 11.6 µM] | activity change, negative = cytotoxicity [3] 21.1% [at 11.6 µM] | activity change, negative = cytotoxicity [4] 3.9% [at 11.6 µM] | activity change, negative = cytotoxicity [5] 6.34% [at 11.6 µM] | activity change, negative = cytotoxicity [6] -9.56% [at 11.6 µM]

C[C@@H]1O[C@@H](O[C@H]2[C@H](O[C@H]3[C@H](O[C@H]4CC[C@@]5(C)C(CC[C@]6(C)C5CC=C5[C@@H]7CC(C)(C)C[C@@H](O)[C@]7(C)CC[C@]56C)[C@@]4(C)CO)O[C@H](C(=O)O)[C@@H](O)[C@@H]3O)OC[C@H](O)[C@@H]2O)[C@H](O)[C@H](O)[C@H]1O (stereo not given in full)
inactive: activity change, negative = cytotoxicity [1] -0.169% [at 11.6 µM] | activity change, negative = cytotoxicity [2] 0% [at 11.6 µM] | activity change, negative = cytotoxicity [3] -2.47% [at 11.6 µM] | activity change, negative = cytotoxicity [4] 1.77% [at 11.6 µM] | activity change, negative = cytotoxicity [5] 0% [at 11.6 µM] | activity change, negative = cytotoxicity [6] -7.13% [at 11.6 µM]

CC(=O)C1=CCC2C3CCC4CC(O[C@@H]5O[C@H](CO)[C@@H](O[C@@H]6O[C@@H](C)[C@H](O)[C@@H](O)[C@H]6O)[C@H](O)[C@H]5O[C@@H]5O[C@H](CO)[C@@H](O)[C@H](O)[C@H]5O)CCC4(C)C3CCC12C (stereo not given in full)
inactive: Potency [1] | Potency [2] | Potency [3] | Potency [4] | Potency [5] | Potency [6]

C/C1=C\C[C@]2(C)C(=O)C(O)=C([C@H](C)CO)[C@H]2C/C=C(\C)[C@@H](O)CC/C(C)=C/CC1
inactive: Potency [1] | Potency [2] | Potency [3] | Potency [4] | Potency [5] | Potency [6]

C/C=C/c1cc(OC)c2c(c1)[C@@H](C)[C@@H](c1ccc(O)c(OC)c1)O2
inactive: Potency [1] | Potency [2] | Potency [3] | Potency [4] | Potency [5] | Potency [6]

Cn1cc(-c2ccc3nnc(Sc4ccc5nn(C)cc5c4)n3n2)cn1
inactive: Potency [1] | Potency [2] | Potency [3] | Potency [4] | Potency [5] | Potency [6]

Cn1c2ccc(F)cc2c2c(C(=O)N3CCCC3)cn(-c3ccccc3)c(=O)c21
inactive: Potency [1] | Potency [2] | Potency [3] | Potency [4] | Potency [5] | Potency [6]

O=C(O)c1cccc(S(=O)(=O)N2CCc3ccccc3C2)c1
inactive: Potency [1] | Potency [2] | Potency [3] | Potency [4] | Potency [5] | Potency [6]

CCn1cc(NC(=S)Nc2cc(Cl)ccc2OC)c(C(N)=O)n1
inactive: Potency [1] | Potency [2] | Potency [3] | Potency [4] | Potency [5] | Potency [6]

CSc1ccc(C(=O)N[C@@H]2CCCC[C@@H]2NC(=O)CNC(=O)c2cc(C(F)(F)F)ccc2NC(=O)NC(C)C)cc1
inactive: Potency [1] | Potency [2] | Potency [3] | Potency [4] | Potency [5] | Potency [6]

CCCC(=O)NCCc1csc(-c2ccc(Cl)cc2)n1
inactive: Potency [1] | Potency [2] | Potency [3] | Potency [4] | Potency [5] | Potency [6]

C=C[C@H]1[C@H](O[C@@H]2O[C@H](CO)[C@@H](O)[C@H](O)[C@H]2O)OC=C(C(=O)OC)[C@H]1C/C=C(/C=O)[C@@H]1C(C(=O)OC)=CO[C@@H](O[C@@H]2O[C@H](CO)[C@@H](O)[C@H](O)[C@H]2O)[C@@H]1C=C
inactive: Potency [1] | Potency [2] | Potency [3] | Potency [4] | Potency [5] | Potency [6]

COc1c2c(c(C)c3c1C(=O)OC3)O[C@@]1(C)CC(O)C(C(C)(C)O)[C@](C)(CCC(=O)O)[C@H]1C2 (stereo not given in full)
inactive: Potency [1] | Potency [2] | Potency [3] | Potency [4] | Potency [5] | Potency [6]

CC1(C)CCCC2(C)C1C(O)C=C(CO)C2(O)CO (stereo not given)
inactive: Potency [1] | Potency [2] | Potency [3] | Potency [4] | Potency [5] | Potency [6]

COc1cc2c(cc1OC)CC(=O)N(CCCNC[C@H]1Cc3cc(OC)c(OC)cc31)CC2
inactive: Potency [1] | Potency [2] | Potency [3] | Potency [4] | Potency [5] | Potency [6]

CC12CCC(OC3OC(CO)C(O)C(OC4OC(CO)C(O)C(O)C4O)C3O)CC1CCC1C2CCC2(C)/C(=C3/COC(=O)C3)CCC12O (stereo not given)
inactive: Potency [1] | Potency [2] | Potency [3] | Potency [4] | Potency [5] | Potency [6]

CC(=O)N1CCc2ccc(O)c(OC3OC(COC4OCC(O)(CO)C4O)C(O)C(O)C3O)c2C1Cc1ccc(O)cc1 (stereo not given)
inactive: Potency [1] | Potency [2] | Potency [3] | Potency [4] | Potency [5] | Potency [6]
